The record followed here is PubChem BioAssay (NCATS).

Values joined by “and” are separate entries in the source; they are usually repeats but may differ in a detail not shown here. Equal values may be shown once. Results filed as inconclusive are left out. A call without a number means that no potency is given here. Active and inactive are the calls of the source. Calls follow the shape of the dose curve; as a rule, active = well fitted cell-killing curve with a large enough effect; inconclusive = small, poorly fitted or top-dose-only effect; inactive = flat fitted curve, though single readings scatter.
Potency is read from the fitted curve at half-maximal effect.

The experiment in a line: qHTS of pediatric cancer cell lines to identify multiple opportunities for drug repurposing: Primary screen for RD cells (AID 1347104). Also: nearly all actives have a fitted effect of over 55% in size. Particulars: RD rhabdomyosarcoma viability, CellTiter-Glo luminescence, 48 h; series mostly up to 46 µM. The text has this: Drug repurposing or repositioning has been offered as a strategy for drug development in oncology programs. This approach has special potential for childhood cancers and other rare or orphan diseases, where the expected return on new drug development has been a disincentive to pharmaceuticals. […] In this project we exploit the poly-pharmacology of drugs to discover new indications via phenotypic screening of a panel of 19 well-characterized cell lines derived from solid tumors seen in children and adolescents. The goal is to identify approved drugs with previously unrecognized anticancer properties that has the potential to reveal new mechanisms and biological processes involved in carcinogenesis or drug resistance. We employed a titration-based paradigm (quantitative high-throughput screening or qHTS), where all compounds were tested at multiple concentrations for their effect on cell viability. Concentration-response curves (CRCs) were derived directly from the primary screen, and both potency and efficacy values were used to identify compounds with robust bioactivity profiles. We screened the NIH Chemical Genomics Center (NCGC) Pharmaceutical Collection (NPC) and Mechanism Interrogation Plate (MIPE) small molecule collections of approved and investigational compounds against these cell lines; and measured metabolically active cells after 48 hours of compound treatment as a proxy for cell viability. […] Assay Submitter: Nathalia J. Martinez, National Center for Advancing Translational Sciences, National Institutes of Health, Rockville, MD, USA; email: natalia.martinez@nih.gov Shen, M et al. Quantitative high-throughput phenotypic screening of pediatric cancer cell lines identifies multiple opportunities for drug repurposing. Oncotarget 2017 Dec 19;9(4):4758-4772. PMID 29435139.
The cells were obtained from University of North Carolina (UNC), Pediatric Preclinical Testing Program (PPT), and Coriell Institute (CI). qHTS cell viability assay: Cells were assayed in growth media at a density of 500-1,000 cells/well. Five microliters of cells were dispensed into 1,536-well, white, solid-bottom, TC-treated plates (Greiner Bio One) using a multidrop dispenser and incubated at 37 degrees C, 5% CO2, under a humidified atmosphere for 5 hours. Twenty-three nanoliters of compounds and controls (neutral control DMSO or positive control bortezomib at final concentration of 2.3 µM) were subsequently transferred by Kalypsys pintool. For primary screens, the MIPE collection was tested at 11-point dilutions (final concentrations range from 0.78 nM to 46 µM) and the NPC collection at 8-point dilutions (final concentrations range from 0.59 nM to 46 µM). Compounds tested in follow-up screens were assayed at 11-point dilutions. Cells were incubated for 48 hours, followed by addition of 3 µL of CellTiter-Glo (Promega). After a 15 min incubation at room temperature, samples were analyzed for luminescence intensity using a ViewLux High-throughput CCD imager equipped with clear filters.
A general note: Quantitative high-throughput screening tests each substance at several concentrations.
Consider `O=C(c1ccc(F)cc1)C1CCN(CCn2c(=O)[nH]c3ccccc3c2=O)CC1`, for which the Potency entry was “inactive”.
On to `CC(=O)OCC(CCn1cnc2cnc(N)nc21)COC(C)=O`, for which the Potency result was “inactive”.
Regarding `CN1C(C(=O)Nc2ccccn2)=C(O)c2ccccc2S1(=O)=O`, the Potency entry was “inactive”.
In the case of `CC(C)NCC(O)COc1ccc(CCOCC2CC2)cc1` (stereo not given), the Potency entry was “inactive”.
Regarding `CCN1CCCC1CNC(=O)c1cc(S(=O)(=O)CC)c(N)cc1OC` (stereo not given), the Potency entry is “inactive”.
In the case of `C[C@@H]1CC(=O)NN=C1c1ccc(NN=C(C#N)C#N)cc1` it was 29.6 µM (active); in that of `CC(C)Cc1ccc(C(C)C(=O)O)cc1` (stereo not given), “inactive”; in that of `Clc1ccc2c(c1)C(N1CCNCC1)=Nc1ccccc1O2`, “inactive”.
With `COc1cc2nc(N3CCN(C(=O)c4ccco4)CC3)nc(N)c2cc1OC`, the Potency was 29.6 µM (active).
In the case of `COc1ccc(CCN(C)CCCC(C#N)(c2ccc(OC)c(OC)c2)C(C)C)cc1OC` (stereo not given), the Potency result is “inactive”.
With `CC1(C)O[C@H]2CC(=O)OC[C@]23[C@H]2CC[C@@]4(C)[C@H](c5ccoc5)OC(=O)[C@H]5O[C@]54[C@]2(C)C(=O)C[C@@H]13`, the Potency entry is “inactive”.
Turning to `Cn1c(=O)c2c(ncn2C)n(C)c1=O`, the Potency result was “inactive”.
Turning to `CN1C2CCC1CC(OC(=O)C(CO)c1ccccc1)C2` (stereo not given), the Potency result is “inactive”.
Consider `COc1cc2nc(N(C)CCCNC(=O)C3CCCO3)nc(N)c2cc1OC` (stereo not given), for which the Potency result is “inactive”.
With `CN1CCN(CCCN2c3ccccc3Sc3ccc(Cl)cc32)CC1`, the Potency was 9.35 µM (active) and 26.6 µM (active).
For the compound `CN(C)C(=N)N=C(N)N`, the Potency entry is “inactive”.
With `COc1ccc2[nH]cc(CCNC(C)=O)c2c1`, the Potency result was “inactive”.
In the case of `Cn1ccc2cc3c(cc21)CCN3C(=O)Nc1cccnc1` it was “inactive”; in that of `Cc1cn([C@H]2C=C[C@@H](CO)O2)c(=O)[nH]c1=O`, “inactive”; in that of `COc1ccc2c(c1)c(CC(=O)O)c(C)n2C(=O)c1ccc(Cl)cc1`, “inactive”.
In the case of `N[C@@H](Cc1c[nH]c2ccc(O)cc12)C(=O)O`, the Potency result is “inactive”.
`Clc1ccccc1C(c1ccccc1)(c1ccccc1)n1ccnc1`: the Potency was 18.7 µM (active).
Take `O=C1N(c2ccccc2)c2ccccc2C1(Cc1ccncc1)Cc1ccncc1`: the Potency entry was “inactive”.
Regarding `CCC1(C)CC(=O)NC1=O` (stereo not given), the Potency result was “inactive”.
As to `Nc1ccn([C@H]2CC[C@@H](CO)O2)c(=O)n1`, the Potency entry was “inactive”.
As to `CCOC(=O)c1ncn2c1CN(C)C(=O)c1cc(F)ccc1-2`, the Potency entry is “inactive”.
For `CN(C)c1nc(N(C)C)nc(N(C)C)n1`, the Potency entry was “inactive”.
Take `Cc1cn([C@H]2C[C@H](N=[N+]=[N-])[C@@H](CO)O2)c(=O)[nH]c1=O`: the Potency result is “inactive”.
In the case of `O=c1c(O)c(-c2ccc(O)c(O)c2)oc2cc(O)cc(O)c12` it was “inactive”; in that of `O=c1[nH]cc(F)c(=O)[nH]1`, “inactive”; in that of `CC[N+](CC)(CC)CCOc1cccc(OCC[N+](CC)(CC)CC)c1OCC[N+](CC)(CC)CC`, “inactive”.
Then `CS(=O)(=O)CCNCc1ccc(-c2ccc3ncnc(Nc4ccc(OCc5cccc(F)c5)c(Cl)c4)c3c2)o1`, with 1.32 µM (active) and 26.6 µM (active); and `O=C(c1ccc(OCCN2CCCCC2)cc1)c1c(-c2ccc(O)cc2)sc2cc(O)ccc12`, with 23.7 µM (active) and 18.7 µM (active); and `NCCS(=O)(=O)O`, with “inactive”.
Then `CC(C)(Oc1ccc(C2CC2(Cl)Cl)cc1)C(=O)O` (stereo not given), with “inactive”; and `CC[C@@]1(O)C(=O)OCc2c1cc1n(c2=O)Cc2cc3c(CN(C)C)c(O)ccc3nc2-1`, with 2.66 µM (active) and 4.69 µM (active); and `Cn1c(=O)c2[nH]cnc2n(C)c1=O`, with “inactive”.
As for `COc1ccc(C2CNC(=O)C2)cc1OC1CCCC1` (stereo not given), the Potency entry is “inactive”.
In the case of `CN(C)CCOC(c1ccccc1)c1ccccc1` it was “inactive”; in that of `CC1COc2c(N3CCN(C)CC3)c(F)cc3c(=O)c(C(=O)O)cn1c23` (stereo not given), “inactive”.
